System: Vero E6 infected with SARS-CoV-2
Assay: inhibition of SARS-CoV-2 cytopathic effect; higher = more antiviral protection, active = above 15
Conditions: 48 h

Measured: inhibition of SARS-CoV-2 cytopathic effect

CCOC(=O)c1c(C)n(C)c2ccc(O)cc12 [mecarbinate]
inactive: 1 nM -0.79% | 8.33 nM -1.26% | 100 nM -2.84% | 833.33 nM -2.4% | 10000 nM -2.61%

O=C(Nc1ccccc1C(=O)Nc1ccc(CCO)cc1)c1ccc([N+](=O)[O-])cc1
inactive: 1 nM -0.75% | 8.33 nM 0.23% | 100 nM -1.82% | 833.33 nM -1.34% | 10000 nM -1.2%

CCOC(=O)c1c(/C(C#N)=C\N)c2ccc(Cl)c(Cl)c2n1C
inactive: 1 nM -0.1% | 8.33 nM 0.69% | 100 nM 0.36% | 833.33 nM 0.1% | 10000 nM -2.18%

N[C@@H]1[C@H]2CN(c3nc4c(cc3F)c(=O)c(C(=O)O)cn4-c3ccc(F)cc3F)C[C@@H]12 [trovafloxacin]
inactive: 1 nM -8.03% | 8.33 nM -6.09% | 100 nM -4.83% | 833.33 nM -0.82% | 10000 nM -1.33%

COc1cc2c(cc1C(F)(F)F)N(C(=O)Nc1cc(F)cc(-c3cccnc3)c1)CC2
inactive: 1 nM 1.91% | 8.33 nM 2.35% | 100 nM 0.87% | 833.33 nM 2.32% | 10000 nM 2.45%

N#Cc1c(N(CC(=O)O)CC(=O)O)sc(C(=O)O)c1CC(=O)O [Strontium Ranelate]
inactive: 1 nM 1.28% | 8.33 nM 2.01% | 100 nM 0.58% | 833.33 nM 5.99% | 10000 nM 1.75%

Cc1ncc(CO)c(CO)c1O [pyridoxine]
inactive: 1 nM -15.8% | 8.33 nM -9.76% | 100 nM -7.58% | 833.33 nM -12.7% | 10000 nM -14.1%

Cn1c(=O)c(F)c(Nc2ccc(I)cc2F)c2c(=O)n(C[C@@H](O)CO)cnc21
inactive: 1 nM -3.03% | 8.33 nM -6.23% | 100 nM -11% | 833.33 nM -11.6% | 10000 nM -12.3%

CN(C)Cc1cccc(N/C(=C2\C(=O)Nc3cc(C(N)=O)ccc32)c2ccccc2)c1
inactive: 1 nM -2.86% | 8.33 nM 2.55% | 100 nM 0.04% | 833.33 nM 2.08% | 10000 nM 2.55%

C[C@H](NC(=O)C(C)(C)Oc1ccc(C(F)(F)F)cn1)[C@@H](Cc1ccc(Cl)cc1)c1cccc(C#N)c1 [taranabant]
inactive: 1 nM -0.8% | 8.33 nM 0.33% | 100 nM -2.11% | 833.33 nM 1.39% | 10000 nM -5.97%

O=C(C[S+]([O-])C(c1ccccc1)c1ccccc1)NO (stereo not given) [adrafinil]
inactive: 1 nM -1.03% | 8.33 nM -1.5% | 100 nM -3.32% | 833.33 nM 1.58% | 10000 nM -1.53%

N=C(NCc1ccc(Cl)cc1)SCCCc1c[nH]cn1 [clobenpropit]
inactive: 1 nM 1.58% | 8.33 nM 1.91% | 100 nM 1.78% | 833.33 nM 1.78% | 10000 nM 0.31%

COc1ccc(Cl)cc1NC(=O)Nc1cc(C)nc2ccccc12
inactive: 1 nM 1.48% | 8.33 nM -2.11% | 100 nM -0.41% | 833.33 nM 1.18% | 10000 nM -17.7%

CCCCS(=O)(=O)N[C@@H](Cc1ccc(OCCCCC2CCNCC2)cc1)C(=O)O [tirofiban]
inactive: 1 nM 1.63% | 8.33 nM 1.13% | 100 nM 0.55% | 833.33 nM 0.26% | 10000 nM 2.44%

Cc1ccc(S(=O)(=O)Cc2nc(-c3ccc(C(=O)NCc4cccnc4)cc3)oc2C)cc1
inactive: 1 nM -2.69% | 8.33 nM -2.16% | 100 nM -15.4% | 833.33 nM -19.2% | 10000 nM -16.4%

COc1cc2nccc(Oc3ccc(NC(=O)C4(C(=O)Nc5ccc(F)cc5)CC4)cc3)c2cc1OC [cabozantinib]
inactive: 1 nM 1.77% | 8.33 nM 1.83% | 100 nM -0.89% | 833.33 nM -1.04% | 10000 nM -14.2%

CNCC(=O)O [sarcosine]
inactive: 1 nM 0.02% | 8.33 nM 0.73% | 100 nM 0.05% | 833.33 nM 2.03% | 10000 nM 0.53%

Cc1nc2n(c(=O)c1CCN1CCC(c3noc4cc(F)ccc34)CC1)CCCC2O (stereo not given) [paliperidone]
inactive: 1 nM -1.5% | 8.33 nM -3.74% | 100 nM -2.02% | 833.33 nM -3.59% | 10000 nM -4.1%

CCN1C(C)(C)CC(Oc2ccc(C(=O)Nc3ccc(NC(=O)Nc4cc(C(C)(C)C)on4)cc3)nc2)CC1(C)C
inactive: 1 nM -2.79% | 8.33 nM -0.55% | 100 nM -1.48% | 833.33 nM -1.05% | 10000 nM -4.86%

O=C1Cc2c([nH]c3ccc(Br)cc23)-c2ccccc2N1 [kenpaullone]
inactive: 1 nM -1.82% | 8.33 nM -2.19% | 100 nM 0.37% | 833.33 nM 0.56% | 10000 nM 12%

O=C(O[C@H]1C[C@H]2CC[C@@H](C1)[N+]21CCCC1)C(O)(c1ccccc1)c1ccccc1 [trospium]
inactive: 1 nM -1.88% | 8.33 nM 0.55% | 100 nM 1.21% | 833.33 nM -1.72% | 10000 nM -0.69%

CN(C(=O)c1c(O)c2ccccc2n(C)c1=O)c1ccccc1 [roquinimex]
inactive: 1 nM -4.01% | 8.33 nM 0.29% | 100 nM 2.85% | 833.33 nM -0.21% | 10000 nM 0%

CC(=O)/N=c1/[nH]c(C)c(-c2ccc(Cl)c(S(=O)(=O)NCCO)c2)s1
inactive: 1 nM 0.03% | 8.33 nM -0.02% | 100 nM 1.03% | 833.33 nM 1.81% | 10000 nM 2.47%

CCc1c2c(nc3ccc(O)cc13)-c1cc3c(c(=O)n1C2)COC(=O)[C@]3(O)CC
inactive: 1 nM 1.57% | 8.33 nM 0.05% | 100 nM -1.96% | 833.33 nM -6.66% | 10000 nM -16.9%

O=C1CN2Cc3c(ccc(Cl)c3Cl)N=C2N1 [anagrelide]
inactive: 1 nM 0.79% | 8.33 nM -0.94% | 100 nM -1.24% | 833.33 nM -0.35% | 10000 nM 0.92%

C/C(=N\NC(=O)C(NC(=O)c1ccccc1)c1n[nH]c(=O)c2ccccc12)c1cccc(Br)c1 (stereo not given)
inactive: 1 nM -0.71% | 8.33 nM 2.21% | 100 nM 0.8% | 833.33 nM 3.15% | 10000 nM 4.46%

CCCC[C@@H](NC(=O)[C@@H](Cc1cn(C(=O)OC)c2ccccc12)NC(=O)[C@H](CC(C)(C)C)NC(=O)N1[C@H](C)CCC[C@@H]1C)C(=O)O
inactive: 1 nM 1.03% | 8.33 nM 2.89% | 100 nM 1.32% | 833.33 nM -1.6% | 10000 nM 1.29%

c1cncc(CN2CCC(n3ncc4c(N5CCOCC5)nc(-c5ccc6[nH]ccc6c5)nc43)CC2)c1
active: 10000 nM 17.7%
inactive: 1 nM 1.62% | 8.33 nM 0.29% | 100 nM 2.14% | 833.33 nM 12.2%

CC(C)C[C@@H](C(=O)N[C@H](C(=O)OC1CCCC1)c1ccccc1)[C@H](O)C(=O)NO [tosedostat]
inactive: 1 nM 3.34% | 8.33 nM 6.05% | 100 nM -1.49% | 833.33 nM 3.93% | 10000 nM 4.94%

COC(=O)Nc1ccc(-c2nc(N3CCOCC3)c3cnn(C4CCN(C(=O)OC)CC4)c3n2)cc1
inactive: 1 nM 1.39% | 8.33 nM 1.76% | 100 nM 4.01% | 833.33 nM 0.99% | 10000 nM 2.63%

CN(C)[C@@H]1C(O)=C(C(N)=O)C(=O)[C@@]2(O)C(O)=C3C(=O)c4c(O)cccc4[C@@](C)(O)[C@H]3C[C@@H]12 [tetracycline]
inactive: 1 nM 1.65% | 8.33 nM 1.27% | 100 nM -0.37% | 833.33 nM -0.82% | 10000 nM 1.35%

CC1OC2(CS1)CN1CCC2CC1 (stereo not given) [cevimeline]
inactive: 1 nM -0.26% | 8.33 nM -0.65% | 100 nM -1.15% | 833.33 nM -0.01% | 10000 nM -1.57%

Nc1cc(F)ccc1NC(=O)/C=C/c1cnn(C/C=C/c2ccccc2)c1
inactive: 1 nM -1.39% | 8.33 nM 1.78% | 100 nM 0.89% | 833.33 nM -2.26% | 10000 nM -1.9%

NC(=O)N/N=C/c1ccc([N+](=O)[O-])o1 [nitrofurazone]
inactive: 1 nM 0.32% | 8.33 nM 0.46% | 100 nM -1.2% | 833.33 nM -0.04% | 10000 nM 0.07%

CCN(C(C)=O)c1cccc(-c2ccnc3c(C#N)cnn23)c1
inactive: 1 nM -0.78% | 8.33 nM -1.57% | 100 nM -2.79% | 833.33 nM -0.59% | 10000 nM -0.53%

Oc1ccc(Cl)c2c1CCC2 [chlorindanol]
inactive: 1 nM 1.21% | 8.33 nM -1.76% | 100 nM -1.84% | 833.33 nM -1.95% | 10000 nM 4.12%

CCCc1ccc(C(=O)O)cc1 [4-propylbenzoic-acid]
inactive: 1 nM -0.54% | 8.33 nM 0.51% | 100 nM -0.57% | 833.33 nM -0.84% | 10000 nM 1.58%

CNC(=O)[C@H](Cc1ccccc1)NC(=O)[C@H](CC(C)C)[C@H](CSc1cccs1)C(=O)NO [batimastat]
inactive: 1 nM -1.9% | 8.33 nM -1.84% | 100 nM -3.51% | 833.33 nM -9.99% | 10000 nM -12.5%

Cc1cc([C@@H](C)Nc2ccccc2C(=O)O)c2nc(N3CCOCC3)cc(=O)n2c1
inactive: 1 nM -0.68% | 8.33 nM -0.79% | 100 nM -4.63% | 833.33 nM -7.74% | 10000 nM -2.98%

CN(C)C(=N)NCCC[C@H](N)C(=O)O [asymmetrical-dimethylarginine]
inactive: 1 nM -0.33% | 8.33 nM -0.09% | 100 nM -1.65% | 833.33 nM 0.84% | 10000 nM 1.97%

Source: the supplement of paper PMC13380429
